Compound activity (PubChem BioAssay)
A selection: hits, their analogues and other compounds. The true share with any hit is near 10%.
HP1b binding inh – HP1-beta chromodomain-methylated histone interaction inhibition. Potency, µM (titrated, usually from 114 µM), most hits filed as inhibitors. 0.56% of 390,000 active. P83916. AlphaScreen HP1-beta / biotin-H3K9me3 peptide binding; note: nearly all actives have a fitted effect of over 70% in size
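Compound inhibition of the preformed complex between 50 nM HP1-beta and 50 nM biotinylated H3K9me3 peptide was read by AlphaScreen. Buffer was PBS pH 7.4 with 0.01% Tween-20. Incubations ran 30 min at room temperature, with 10 ug/mL donor/acceptor beads.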
JMJD2A Tudor – blocks the human JMJD2A Tudor domain; 4.4% of 390,000 active; Potency, µM (top dose mostly 114 µM), actives largely listed as inhibitors; O75164; AlphaScreen JMJD2A-Tudor / H3K4me3 peptide binding; note: nearly all actives have a fitted effect of over 50% in size
Target sequence (O75164 whole entry, looked up, the tested form may be a part): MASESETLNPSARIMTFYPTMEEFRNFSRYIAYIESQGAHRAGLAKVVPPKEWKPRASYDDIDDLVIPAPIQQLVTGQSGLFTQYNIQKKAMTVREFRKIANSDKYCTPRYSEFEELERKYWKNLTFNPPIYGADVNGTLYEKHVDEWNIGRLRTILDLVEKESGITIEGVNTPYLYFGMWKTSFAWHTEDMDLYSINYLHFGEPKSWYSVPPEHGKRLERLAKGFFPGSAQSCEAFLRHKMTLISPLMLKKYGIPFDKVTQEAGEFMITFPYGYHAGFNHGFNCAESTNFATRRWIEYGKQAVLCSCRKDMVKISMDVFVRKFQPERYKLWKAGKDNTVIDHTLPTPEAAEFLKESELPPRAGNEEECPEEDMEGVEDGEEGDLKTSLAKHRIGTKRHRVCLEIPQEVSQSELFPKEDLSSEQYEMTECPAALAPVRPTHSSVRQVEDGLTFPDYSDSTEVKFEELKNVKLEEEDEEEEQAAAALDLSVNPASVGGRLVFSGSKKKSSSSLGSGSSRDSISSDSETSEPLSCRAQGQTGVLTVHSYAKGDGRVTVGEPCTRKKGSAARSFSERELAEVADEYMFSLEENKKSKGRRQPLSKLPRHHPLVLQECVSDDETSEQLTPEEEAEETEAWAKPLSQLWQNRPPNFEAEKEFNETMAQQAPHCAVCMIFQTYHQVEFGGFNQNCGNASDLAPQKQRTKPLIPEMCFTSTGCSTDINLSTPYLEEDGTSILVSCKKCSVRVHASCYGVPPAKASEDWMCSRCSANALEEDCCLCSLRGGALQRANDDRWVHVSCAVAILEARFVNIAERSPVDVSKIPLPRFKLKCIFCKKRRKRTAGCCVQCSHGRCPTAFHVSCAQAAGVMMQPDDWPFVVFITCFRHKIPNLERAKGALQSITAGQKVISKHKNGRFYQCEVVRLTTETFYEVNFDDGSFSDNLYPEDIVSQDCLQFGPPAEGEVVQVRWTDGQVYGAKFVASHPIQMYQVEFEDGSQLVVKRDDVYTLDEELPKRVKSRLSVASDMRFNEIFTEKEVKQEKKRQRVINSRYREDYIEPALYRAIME
BAZ2B block – inhibitors of human BAZ2B bromodomain; Q9UIF8; AlphaScreen BAZ2B-H3K14Ac peptide displacement; 4.4% of 360,000 active; AID 504333; Potency, µM (highest dose often 114 µM), actives largely listed as inhibitors; note: nearly all actives have a fitted effect of over 60% in size
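Multi-concentration screen (max 110 uM) measuring displacement of acetylated histone H3 peptide from BAZ2B by AlphaScreen, using 50 nM protein, 50 nM peptide and 10 ug/mL streptavidin donor plus Ni-chelate acceptor beads.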
Six1-Eya2 blk – inhibitors of human Six1/Eya2 interaction | 0.56% of 360,000 active | AlphaScreen GST-Six1/His-Eya2 binding, biochemical; active compounds read low | activity change, % (test concentration not listed) | Q15475+O00167; in the data active = activity change below about -65%; inconclusive = mostly about -30% to -63%
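AlphaScreen with GST-Six1 and His-Eya2 (5X mix: 250 nM and 500 nM), glutathione donor and nickel acceptor beads; buffer 50 mM Tris pH 8.0, 300 mM NaCl, 1 mM TCEP; 1 h at 37 C in the dark.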
G9a block – G9a (human) methyltransferase inhibition | G9a H3K9 monomethylation, AlphaScreen, 2 h | AID 504332 | Potency, µM (series often up to 102 µM), actives largely listed as inhibitors | 8.8% of 350,000 active | Q96KQ7; note: nearly all actives have a fitted effect of over 75% in size
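Signal arises when biotinylated H3K9 peptide, once monomethylated, bridges streptavidin donor and antibody-captured acceptor beads. Enzyme at 20 nM was preincubated 15 min with test compounds; peptide 500 nM and SAM 20 uM then reacted for 2 h.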
CtBP-E1A blk – CtBP/E1A binding inhibition; activity change, % (concentration not given with the values); 0.49% of 340,000 active; AlphaScreen GST-E1A/His-CtBP binding, 1536-well; active compounds read low; AID 651724; in the data active = activity change below about -65%; inconclusive = mostly about -30% to -63%
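AlphaScreen with 125 nM GST-E1A and 125 nM His-CtBP (5X stocks) in Tris pH 8.0, 300 mM NaCl, BSA, Tween 20, TCEP. Compounds preincubated 2 h at 37 deg C, then glutathione donor/nickel acceptor beads added for 1 h at 37 deg C in dark.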
Each line names hits and unclear results; the compound was inactive in the other large screens. Unless noted, calls come from the whole dose curve; as a rule, active = well fitted inhibition curve with a large enough effect; inconclusive = small, poorly fitted or top-dose-only effect; inactive = no such curve, though single readings can be large or run the other way.

CSCCC1Nc2ccc(S(=O)(=O)N3CCOCC3)cc2NC1=O (stereo not drawn)	G9a block 3.2µM (no result: BAZ2B block)
CCn1c(-c2ccc([N+](=O)[O-])cc2)n[nH]c1=S	JMJD2A Tudor 3.5µM, G9a block 4µM
Cc1ccc(S(=O)(=O)NCc2ccc(C(=O)N3CCN(c4ccc([N+](=O)[O-])cc4)CC3)cc2)cc1	G9a block inconclusive (no result: CtBP-E1A blk)
O=C1C(c2ccccc2)=[N+]([O-])c2ccccc21	HP1b binding inh inconclusive, JMJD2A Tudor 25µM, BAZ2B block 10µM
O=C(O)c1cccc(S(=O)(=O)N2CCN(C(c3ccccc3)c3ccccc3)CC2)c1	BAZ2B block inconclusive, G9a block 35µM
O=C(/C=C/c1cccs1)Nc1nc(-c2ccccc2)cs1	none
Cn1cccc1Cc1nnc(SCC(N)=O)n1CCc1ccccc1	G9a block 45µM
CCCCc1ccc(-n2nc3ccc(NC(=O)c4cc5ccccc5o4)cc3n2)cc1	none (no result: Six1-Eya2 blk, CtBP-E1A blk)
Cc1ccnc(NC(c2ccccc2F)c2ccc3cccnc3c2O)c1 (stereo not drawn)	JMJD2A Tudor 12.6µM, BAZ2B block 25.1µM, G9a block inconclusive (no result: Six1-Eya2 blk, CtBP-E1A blk)
CCCc1sc(N)nc1-c1ccc(C)cc1	JMJD2A Tudor inconclusive, BAZ2B block inconclusive, G9a block 56µM
O=C(Nc1cccc(C(F)(F)F)c1)c1ccc2nc(-c3ccco3)c(-c3ccco3)nc2c1	JMJD2A Tudor 20µM, BAZ2B block 50.1µM, Six1-Eya2 blk -76.8, G9a block inconclusive, CtBP-E1A blk inconclusive
CCN1CCN(C2=CC3=CC(=C(C#N)C#N)CCC3CC2)CC1 (stereo not drawn)	G9a block 44.7µM
CCN1CC(CN(C)Cc2nc(Cc3ccccc3)no2)CC1=O (stereo not drawn)	none
CCOC(=O)N1CCN(C(=S)NC2CCCCC2)CC1	none
COC(=O)c1[nH]c2ccccc2c1NC(=O)CN1CCN(c2cccc(OC)c2)C(C)C1 (stereo not drawn)	HP1b binding inh inconclusive, JMJD2A Tudor 16µM, BAZ2B block inconclusive, Six1-Eya2 blk inconclusive
COC(=O)C1=C(C)N(c2ccc(Cl)cc2)/C(=C/c2cccs2)C1=O	none
COc1ccc(/C=C/C(=O)NCc2cccnc2)cc1	none
Cn1cnnc1SCC(=O)c1ccc(OC(F)F)cc1	JMJD2A Tudor 32µM, G9a block inconclusive
COc1ccc(OC)c(/C=C/C(=O)OCC(=O)N2CCN(S(=O)(=O)c3ccc(C)cc3C)CC2)c1	none
COc1ccc(Cl)c2sc(N(CCN(C)C)C(=O)CCS(=O)(=O)c3ccc(C)cc3)nc12	G9a block 10µM
c1ccc2[nH]c(CN3CCOCC3)nc2c1	none
CN1CCN(C(=S)NC(=O)c2ccccc2Cl)CC1	G9a block 50µM
CC(=O)c1ccc(N2CCN(C(=S)NCc3ccco3)CC2)cc1	G9a block 56.2µM
COc1ccc(/C=C2\N=C(SC)SC2=O)cc1OC	none
CCCCCC(=O)Nc1cc(S(=O)(=O)N2CCOCC2)ccc1N1CCCC1	G9a block 28.2µM
Nc1ccc(Oc2ccc3c(c2)C(=O)NC3=O)cc1	none (no result: CtBP-E1A blk)
CCS(=O)(=O)c1ncc(Cl)c(C(=O)Nc2ccccc2OC)n1	none (no result: G9a block)
CCc1cnc2c(c1SCc1c(F)cccc1Cl)c(=O)n(C)c(=O)n2C	none (no result: Six1-Eya2 blk, CtBP-E1A blk)
CCC(Sc1ncccc1C(=O)O)C(=O)N1CCCC1 (stereo not drawn)	JMJD2A Tudor 3.5µM, BAZ2B block inconclusive, G9a block inconclusive
Cc1occc1C(=O)Nc1c(F)c(F)c(F)c(F)c1F	G9a block 14µM
COC(=O)COc1cc(C)cc2oc(=O)c(CC(=O)OC)c(C)c12	none
Clc1ccc(-c2nnc3sc(-c4ccco4)nn23)c(Cl)c1	none (no result: HP1b binding inh, JMJD2A Tudor, Six1-Eya2 blk, CtBP-E1A blk)
O=C(NCCN1CCOCC1)c1ccc(NS(=O)(=O)c2ccccc2)cc1	none
O=C1NC2c3c(Cl)sc(Cl)c3C(=O)C2O1 (stereo not drawn)	JMJD2A Tudor 56µM (no result: BAZ2B block, G9a block)
COC(=O)C(Cc1cncn1COCc1ccccc1)NC(=O)OC(C)(C)C (stereo not drawn)	JMJD2A Tudor inconclusive, BAZ2B block 79µM, G9a block 28µM
CCOC(=O)c1cc(OC(=O)c2ccc(C)cc2)n(-c2ccccc2)n1	none (no result: Six1-Eya2 blk, CtBP-E1A blk)
NC(=O)CC(NC(=O)c1ccc(Br)cc1)c1ccc(N2CCN(c3ccccc3)CC2)c([N+](=O)[O-])c1 (stereo not drawn)	BAZ2B block inconclusive
CCn1c(-c2sc(-c3ccccc3)nc2C)n[nH]c1=S	JMJD2A Tudor 18µM
Cc1ccc(C(=O)N2c3ccccc3Sc3ccccc32)cc1	none (no result: HP1b binding inh, JMJD2A Tudor, BAZ2B block, G9a block)
COc1ccc(Cl)c(-c2cc(C(=O)Nc3ccc(F)cc3)[nH]n2)c1	none (no result: HP1b binding inh, JMJD2A Tudor, BAZ2B block, G9a block)
N#CCC(=O)NNC(=S)NC(=O)C(c1ccccc1)c1ccccc1	none
Cc1ccc2c(=O)cc(C(=O)Nc3ccc(S(=O)(=O)N(C)Cc4ccccc4)cc3)oc2c1C	G9a block inconclusive (no result: Six1-Eya2 blk, CtBP-E1A blk)
CCNC(=S)NNC(=O)c1cc(-c2cccc(OC)c2)nc2ccccc12	G9a block 40µM
CCN(Cc1ccccc1)C(=O)c1sc2nc3n(c(=O)c2c1C)CCCC3	G9a block inconclusive (no result: Six1-Eya2 blk, CtBP-E1A blk)
COCCNC(=O)CCC(=O)NNc1nc2ccccc2c2nc(-c3ccccc3)nn12	Six1-Eya2 blk -67
CCOc1ccc(OCC(=O)NCCS(=O)(=O)N2CCN(c3ccc(OC)cc3)CC2)cc1	none (no result: Six1-Eya2 blk, CtBP-E1A blk)
CCOC(=O)CN1C(=O)CN(c2ccc(C)cc2)C1=O	none
Cc1cccnc1NC(=O)CCCc1c[nH]c2ccccc12	BAZ2B block inconclusive
C[C@@H](NC(=O)c1nc[nH]c1C(=O)NCC(=O)OCc1ccccc1)c1ccccc1	JMJD2A Tudor inconclusive
CC(C)CCC1(C)NC(=O)N(CC(=O)c2ccc[nH]2)C1=O (stereo not drawn)	JMJD2A Tudor inconclusive, BAZ2B block inconclusive
CCc1ccc(C2NC(C(=O)O)CS2)cc1 (stereo not drawn)	BAZ2B block inconclusive, G9a block 3.5µM (no result: HP1b binding inh, JMJD2A Tudor, Six1-Eya2 blk, CtBP-E1A blk)
CC12CCC=CC1C(c1ccc(C(F)(F)F)cc1)N(Cc1ccccc1)C2=O (stereo not drawn)	none (no result: BAZ2B block, Six1-Eya2 blk, G9a block, CtBP-E1A blk)
O=C(NC(=S)N1CCCCCC1)c1cccc([N+](=O)[O-])c1	BAZ2B block inconclusive
Cc1ccc(/C=N\NC(=O)Cc2noc3ccccc23)cc1	none
O=C(O)/C=C/C(=O)NNC(=O)c1ccccc1Br	BAZ2B block inconclusive
CC1(CCl)N([O-])C2=C(CCCC2)[N+]1=O (stereo not drawn)	BAZ2B block 44.7µM, G9a block 31.6µM
